{
  "source": "PubChem BioAssay AID1259343",
  "about": "(VanderVen Lab, College of Veterinary Medicine, Cornell …, 2017)",
  "note": "In all, about 6,200 compounds went through this assay and about 2,900 (47%) were called active. The set was probably picked from earlier hits. The list shows a part of the results. A number with no mark means an inactive call. Cut-off read from the data, not from the text of the source: active = inhibition above about 50%; inactive = the rest.",
  "data": [
    {"assay": "Mycobacterium tuberculosis growth inhibition, primary screen (AID 1259343)", "settings": "inhibition: at 10 µM, stronger effect = higher value; outcome: 10 uM", "values": [
      {"smiles": "O=C(/C=C/c1ccccc1)c1ccc(O)cc1O", "inhibition": "96.2% (active)"},
      {"smiles": "Cc1nc(NC(=O)c2c(C)nn(CC(C)C)c2Cl)sc1C", "inhibition": "12.5%"},
      {"smiles": "CN(Cc1cccnc1)C(=O)c1cc(COc2ccc(F)c(F)c2)on1", "inhibition": "60.5% (active)"},
      {"smiles": "COC(=O)CCc1c(C)nn(-c2nc(C)c(C)c(=O)[nH]2)c1C", "inhibition": "101% (active)"},
      {"smiles": "Cc1cc(NC(=O)C(C)C)n(-c2nc3c(c(=O)[nH]2)CCC3)n1", "inhibition": "101% (active)"},
      {"smiles": "OCC1(Cc2cccc(Cl)c2)CCCN(Cc2nc(-c3ccc(F)cc3)cs2)C1", "note": "(centres undefined)", "inhibition": "inactive"},
      {"smiles": "O=[N+]([O-])c1ccc(N2CCNCC2)cc1NC1C2CC3CC(C2)CC1C3", "note": "(centres undefined)", "inhibition": "83.1% (active)"},
      {"smiles": "O=c1c(Cl)c(N2CCN(c3ccccc3)CC2)cnn1Cc1ccccc1Cl", "inhibition": "17.9%"},
      {"smiles": "CC(=O)N1CCC(NC(=O)c2ccc(Oc3ccccc3)cc2)CC1", "inhibition": "16.9%"},
      {"smiles": "N#Cc1nc(-c2ccc(Cl)cc2)oc1NC1CC1", "inhibition": "26.7%"},
      {"smiles": "Brc1ccc(Sc2ncnc3sccc23)cc1", "inhibition": "19.4%"},
      {"smiles": "CN(CCCOc1ccccc1Cl)S(=O)(=O)NCc1ccccc1", "inhibition": "56.2% (active)"},
      {"smiles": "OCC(O)Cn1c2ccc(Br)cc2c2cc(Br)cc(Br)c21", "note": "(centres undefined)", "inhibition": "17.8%"},
      {"smiles": "COc1cccc(-c2cc(C(=O)O)nc3cc(C(C)(C)C)nn23)c1", "inhibition": "100% (active)"},
      {"smiles": "Cc1cc(C)nc(Nc2nc(C(N)Cc3ccc(C(F)(F)F)cc3)cs2)n1", "note": "(centres undefined)", "inhibition": "79.2% (active)"},
      {"smiles": "COc1ccc(C(=O)NC(C)c2ccc(Cl)cc2Cl)cc1", "note": "(centres undefined)", "inhibition": "55.6% (active)"},
      {"smiles": "Cc1nc(Cc2noc(CC3CC4CCC3C4)n2)no1", "note": "(centres undefined)", "inhibition": "66.8% (active)"},
      {"smiles": "O=S(=O)(NCc1ccc(F)cc1)c1ccc2c(c1)CCCC2", "inhibition": "89.6% (active)"},
      {"smiles": "O=c1c(Sc2ccc(Cl)cc2)c(O)c2c(n1-c1ccccc1)CCCC2", "inhibition": "40.5%"},
      {"smiles": "FCCCN1CCc2onc(-c3ccc(-c4ccccc4)cc3)c2C1", "inhibition": "38.4%"},
      {"smiles": "C/C(=C\\c1ccco1)CN1CCN(c2nc3cc(C)ccc3o2)CC1", "inhibition": "94.4% (active)"},
      {"smiles": "O=[N+]([O-])c1ccc(C=NNc2ccc(Cl)cc2)o1", "inhibition": "-17.5%"},
      {"smiles": "O=C(Nc1ccc(Cl)c(Cl)c1)Nc1cc(C(F)(F)F)c[nH]c1=O", "inhibition": "9.25%"},
      {"smiles": "Cc1ccc(NC(=O)c2ccc([N+](=O)[O-])s2)cc1", "inhibition": "78.9% (active)"},
      {"smiles": "O=C(O)C1CCN(C(=O)c2ccc(-c3ccc(Cl)cc3)s2)CC1", "inhibition": "1.69%"},
      {"smiles": "O=[N+]([O-])c1ccc(N2CCN(Cc3c(F)cccc3Cl)CC2)cc1", "inhibition": "86.5% (active)"},
      {"smiles": "CC(C)N1C(=O)C(=NN2C(=O)CSC2=S)c2ccccc21", "inhibition": "-42.2%"},
      {"smiles": "CCOc1coc(C(=O)NCCc2ccc(Cl)cc2)cc1=O", "inhibition": "49.6%"},
      {"smiles": "COc1ccc(CC2CN(C/C=C/c3ccccc3)CCO2)cc1", "note": "(centres undefined)", "inhibition": "41.6%"},
      {"smiles": "CCc1ccc(OCCn2c(CO)nc3ccccc32)cc1", "inhibition": "34.1%"},
      {"smiles": "CN(C1CCCCC1)S(=O)(=O)NCC1Cc2ccccc2O1", "note": "(centres undefined)", "inhibition": "-12.8%"},
      {"smiles": "CCOC(=O)CC(=O)N1CCC(c2nc(-c3ccc(Cl)cc3)no2)CC1", "inhibition": "57.3% (active)"},
      {"smiles": "O=C(c1scc2c1CCCC2)N1CCCC1", "inhibition": "16.9%"},
      {"smiles": "Cc1cc(OCC2CN(C(=O)c3ccc(C#N)cc3F)CCO2)ccc1Cl", "note": "(centres undefined)", "inhibition": "5.04%"},
      {"smiles": "O=C(NCC(=O)N1CCN(Cc2ccc(OC(F)(F)F)cc2)CC1)c1ccco1", "inhibition": "94.3% (active)"},
      {"smiles": "CC(C)CCOc1ccc(C=C(C#N)C#N)cc1", "inhibition": "51.5% (active)"},
      {"smiles": "C/C=C/C(=O)Nc1cc(C)nn1-c1nc(C)cc(=O)[nH]1", "inhibition": "101% (active)"},
      {"smiles": "CCN(CC)S(=O)(=O)c1ccc(N=Nc2c(C)nn(-c3ccccc3)c2N)cc1", "inhibition": "25.3%"},
      {"smiles": "Cc1ccc(C(=O)Nc2ccccc2SCC(F)(F)F)cc1", "inhibition": "45.2%"},
      {"smiles": "CCOC(=O)NCC(=O)N(Cc1ccc(C(F)(F)F)cc1)C1CC1", "inhibition": "-10.5%"},
      {"smiles": "Cc1ccc(-c2ccsc2C(=O)NS(=O)(=O)N2CCCCC2)cc1", "inhibition": "20.7%"},
      {"smiles": "Cc1ccc(NS(=O)(=O)c2ccc(Cl)cc2F)c(Cl)c1", "inhibition": "73% (active)"},
      {"smiles": "COc1c(O)cc(O)cc1O", "inhibition": "19.6%"},
      {"smiles": "COc1ccc(C=C2SC(=S)NC2=O)cc1F", "inhibition": "86.7% (active)"},
      {"smiles": "Cc1ccc(Sc2ccc(NC(=O)Cn3cnnn3)cc2)cc1C", "inhibition": "4.65%"},
      {"smiles": "COc1ccc(-c2noc(CN3CCC(c4nc5ccccc5o4)CC3)n2)cc1", "inhibition": "81.3% (active)"},
      {"smiles": "CCc1c(C)nc(-n2nc(C)cc2NC(=O)C23CC4CC(CC(C4)C2)C3)[nH]c1=O", "inhibition": "-26.4%"},
      {"smiles": "O=C(O)CCC1NCC2CC1CN1CCCCC21", "note": "(centres undefined)", "inhibition": "1.66%"},
      {"smiles": "Cc1cnc(C)c(N2CCN(Cc3nc(-c4ccc5c(c4)OCO5)no3)CC2)n1", "inhibition": "92.2% (active)"},
      {"smiles": "Cc1nc2ccc(I)cn2c1C=NNc1ccc(Cl)cc1", "inhibition": "17.7%"},
      {"smiles": "O=C(CCl)Nc1cc([N+](=O)[O-])ccc1Cl", "inhibition": "71.2% (active)"},
      {"smiles": "CCc1cnc(-c2cccc(O)c2)nc1", "inhibition": "87.9% (active)"},
      {"smiles": "C(#Cc1ccccc1)CN1CCN(C/C=C/c2ccccc2)CC1", "inhibition": "80.2% (active)"},
      {"smiles": "O=C1c2ccccc2S(=O)(=O)N1c1cccc(Cl)c1", "inhibition": "inactive"}
    ]}
  ]
}
